Experimental data taken from PubChem BioAssay AID1259421 (Broad Institute, 2018).
Values joined by “and” are separate entries in the source; they are usually repeats but may differ in a detail not shown here. Identical values can stand only once. The campaign covered roughly 6,400 compounds. About 610 (9.5%) were called active. This is one part of a sample in which actives are shown more often than they occur. Rule as the data show it: active = activity change below about -70%; inconclusive = no clear call, values can overlap the other calls; inactive = above that. Some structures have more than one record in an assay (separate samples or runs), and their calls can disagree.

Experiment: Toxoplasma gondii ME49Luc growth in HeLa cells, luciferase, no IFN-y, primary screen (AID 1259421)
Details: T. gondii ME49Luc in HeLa, 72 h, stronger effect = lower value, concentration not given here

SMILES | activity change, negative = inhibition
C[C@@]12CCc3occc3[C@H]1CC[C@@]13C[C@@H](CC[C@H]12)[C@@](O)(CO)C3 | 14.1% (inactive)
OCC1OC(O)C(F)C(O)C1O (stereo not drawn) | 8.12% (inactive)
Nc1ncnc2c1ncn2[C@H]1CC[C@@H](CO)O1 | 1.09% (inactive)
CC(=O)OC(C)(C)[C@@H]1Cc2cc3ccc(=O)oc3cc2O1 | -5.08% (inactive)
CC1(C)CCC(C)(C)c2cc(Cn3cccn3)c(/C=C/c3ccc(C(=O)O)cc3)cc21 | 15.2% (inactive)
Nc1cc(-c2ccncc2)c[nH]c1=O | 3.96% (inactive) and 3.4% (inactive)
O=C(O)CC/C=C\CC[C@@H]1[C@@H](N2CCCCC2)[C@@H](O)C[C@@H]1OCc1ccc(-c2ccccc2)cc1 | -4.54% (inactive)
CCC(=O)NC1CCc2cccc(OC)c2C1 (stereo not drawn) | 4.71% (inactive) and 6.93% (inactive)
O=C(O)C[C@H](O)C[C@H](O)/C=C/c1c(C2CC2)nc2ccccc2c1-c1ccc(F)cc1 | -31.6% (inactive) and 2.61% (inactive)
C=CC(=O)N1CCCCC1 | 4.09% (inactive)
CC(=O)NC(C(=O)O)C(C)(C)S[NH2+][O-] (stereo not drawn) | 16% (inactive)
O=S(=O)(O)c1cc(I)c(O)c2ncccc12 | 9.1% (inactive) and 15.9% (inactive)
CC(=O)NCC(=O)N1[C@@H]2CC[C@H]1c1ccc(Nc3ncc(C(F)(F)F)c(NC4CCC4)n3)cc12 | -73.8% (active)
COc1ccc(-c2noc(CC(=O)O)c2-c2ccc(OC)cc2)cc1 | 7.28% (inactive)
C=CC(=O)Nc1cc(Nc2nccc(-c3cn(C)c4ccccc34)n2)c(OC)cc1N(C)CCN(C)C | -63.1% (inactive)
CC(C)C[C@H](NC(=O)CNC(=O)c1cc(Cl)ccc1Cl)B(O)O | -77.9% (active)
CCCNC(C)C(=O)Nc1ccccc1C (stereo not drawn) | 37.2% (inactive) and -79.6% (active)
Nc1nnc(Sc2ncc([N+](=O)[O-])s2)s1 | 9.53% (inactive)
O=c1[nH]cnc2ccccc12 | 0.966% (inactive) and 1.04% (inactive)
COC(=O)C1=C(C)NC(C)=C(C(=O)O[C@@H]2CCCN(Cc3ccccc3)C2)[C@@H]1c1cccc([N+](=O)[O-])c1 | 23.7% (inactive)
Cn1cc(C(F)(F)F)nc1-c1ccc(OCC(O)CNCCOc2ccc(O)c(C(N)=O)c2)cc1 (stereo not drawn) | 1.01% (inactive)
Cc1ccnc(NC(=O)C(C)c2cccc(C(=O)c3ccccc3)c2)c1 (stereo not drawn) | 48.4% (inactive)
CCNC(=O)[C@@H]1CCCN1C(=O)[C@H](CCCN=C(N)N)NC(=O)[C@H](CC(C)C)NC(=O)[C@@H](COC(C)(C)C)NC(=O)[C@H](Cc1ccc(O)cc1)NC(=O)[C@H](CO)NC(=O)[C@H](Cc1c[nH]c2ccccc12)NC(=O)[C@H](Cc1cnc[nH]1)NC(=O)C1CCC(=O)N1 (stereo partly drawn) | 9.62% (inactive)
O=C(c1ccc(/C=C/c2n[nH]c3ccccc23)cc1)N1CCNCC1 | -59.7% (inactive)
C/C(=N\NC(=S)N1CCC1)c1ccccn1 | -84.6% (active)
CCCCC(=O)O[C@]1(C(=O)CO)[C@@H](C)CC2C3CCC4=CC(=O)C=C[C@]4(C)[C@@]3(F)C(O)C[C@@]21C (stereo partly drawn) | 1.05% (inactive)

SMILES | activity change, negative = inhibition
Cc1nc2c(c(=O)[nH]1)CSCC2 | -9.85% (inactive)
O=C(O)CCC(=O)O | -23.1% (inactive)
CCN1CCCC(OC(=O)C(c2ccccc2)c2ccccc2)C1 (stereo not drawn) | 9.52% (inactive) and 11.2% (inactive)
C[C@H](O[C@H]1OCCN(Cc2n[nH]c(=O)[nH]2)[C@H]1c1ccc(F)cc1)c1cc(C(F)(F)F)cc(C(F)(F)F)c1 | 3.24% (inactive)
NC(=O)NCCCC(N)C(=O)O (stereo not drawn) | 15% (inactive)
Clc1ccc2c(N3CCN(CCCN4CCN(c5ccnc6cc(Cl)ccc56)CC4)CC3)ccnc2c1 | 1.21% (inactive)
CC(=O)O[C@]1(C(C)=O)CCC2C3C[C@H](C)C4=CC(=O)CC[C@]4(C)C3CC[C@@]21C (stereo partly drawn) | 15% (inactive)
C[C@H](Oc1ccc(S(C)(=O)=O)cc1C(=O)N1CCN(c2ncc(C(F)(F)F)cc2F)CC1)C(F)(F)F | -27.8% (inactive)
NCCCCCCNS(=O)(=O)c1cccc2ccccc12 | 3.17% (inactive)
CN1C(=O)C(F)=C[C@]2(C)[C@H]3CC[C@]4(C)[C@@H](C(=O)NCc5nc6ncccc6[nH]5)CC[C@H]4[C@@H]3CC[C@@H]12 | -1.27% (inactive)
CC(C)[C@H]1c2ccc(F)cc2CC[C@@]1(CCN(C)CCCc1nc2ccccc2[nH]1)OC(=O)C1CC1 | -84% (active) and -73.8% (active)
COc1ccc(C[C@H](C)NC[C@@H](O)c2ccc(O)c(NC=O)c2)cc1 | 14.6% (inactive) and 0.747% (inactive)
CCCCCCCCCCCCCCCC[N+](C)(C)CCN(Cc1ccc(OC)cc1)c1ncccn1 | -80.9% (active)
CCCC1OC2CC3C4CCC5=CC(=O)C=CC5(C)C4C(O)CC3(C)C2(C(=O)CO)O1 (stereo not drawn) | -4.58% (inactive)
O=C(Nc1ccccc1)C12CC1/C(=N\O)c1ccccc1O2 (stereo not drawn) | 7.7% (inactive) and 0.127% (inactive)
C[C@@]1(O)[C@H](O)[C@@H](CO)O[C@H]1n1cnc2c(NC3CCCC3)nc(Cl)nc21 | 14.8% (inactive)
CC(=O)O[C@H]1C(=O)[C@@]2(C)[C@H]([C@H](OC(=O)c3ccccc3)[C@]3(O)C[C@H](OC(=O)[C@H](O)[C@@H](NC(=O)c4ccccc4)c4ccccc4)C(C)=C1C3(C)C)[C@]1(OC(C)=O)CO[C@@H]1C[C@@H]2O | -84.9% (active) and -74.8% (active)
Nc1nc(Cl)nc2c1ncn2[C@@H]1O[C@H](CO)[C@@H](O)[C@@H]1F | -81.3% (active)
CN1C[C@@H]2c3ccccc3Oc3ccc(Cl)cc3[C@H]2C1 | 14.2% (inactive)
CCc1cnc(N2CCC(c3nc(COc4ccc(-n5cnnn5)cc4)cs3)CC2)nc1 | -26.5% (inactive)
Cc1ccc(C(=O)Nc2cccc(C(F)(F)F)c2)cc1Nc1nc(-c2cccnc2)nc2c1cnn2C | -48.8% (inactive)
COc1cc(O)c2c(=O)c(OC)c(-c3ccc(OC)c(OC)c3)oc2c1 | 3.09% (inactive)
COc1ccc(-c2nc(N3CCOCC3)c3sc(CN(C)c4ncc(C(=O)NO)cn4)cc3n2)cn1 | -89.4% (active)
N#C/C(=C/c1ccc(O)c(O)c1)C(=O)NCc1ccccc1 | 27.2% (inactive)
CC(=O)O[C@H]1CC[C@@]2(C)C(C[C@@H](OC(C)=O)[C@]3(C)C2CC[C@@]2(C)[C@H](c4ccoc4)OC(=O)[C@H]4O[C@]423)C1(C)C (stereo partly drawn) | -27.9% (inactive)
O=C(c1ccc(Nc2nccc(-c3cc4ccccc4s3)n2)cc1)N1CCC(N2CCCC2)CC1 | -80.6% (active) and -80.3% (active)

SMILES | activity change, negative = inhibition
O=c1[nH]c(=O)c2ccccc2o1 | 7.04% (inactive) and -95.9% (active)
Cc1cc(C(C)(C)CC(C)(C)C)ccc1OCCOCC[N+](C)(C)Cc1ccccc1 | -1.86% (inactive)
Cc1ccc(/C=N/NC(=O)c2ccccc2Oc2ccccc2)o1 | 8.19% (inactive)
C#C[C@]1(O)CCC2C3CCC4=CC(=O)CC[C@@H]4C3CC[C@@]21C (stereo partly drawn) | -91% (active)
COc1ccccc1N1CCN(CCCCNC(=O)c2ccc(-c3ccc(C(C)=O)cc3)cc2)CC1 | 7.26% (inactive)
CCCCOC(=O)c1cc2c(cn1)[nH]c1ccccc12 | 42.7% (inactive) and 253% (inactive)
S=c1nc[nH]c2nc[nH]c12 | -59.8% (inactive)
CCOC(=O)[C@@H](N)CCC(=O)N[C@@H](CSCc1ccccc1)C(=O)N[C@@H](C(=O)OCC)c1ccccc1 | -2.09% (inactive)
O=C(O)CCc1cc(C(=O)c2ccc(OC3CCCC3)cc2O)ccc1OCc1ccc2c(=O)[nH]oc2c1 | 6.19% (inactive)
NCCNS(=O)(=O)c1cccc2cnccc12 | 1.67% (inactive)
C[C@@H]1CC2C3CCC4=CC(=O)C=C[C@]4(C)[C@@]3(F)[C@@H](O)C[C@]2(C)[C@@]1(O)C(=O)COP(=O)(O)O (stereo partly drawn) | 0.571% (inactive) and -5.12% (inactive)
C[C@@H]1C(=O)O[C@H]2CC34[C@H]5C[C@@H](C(C)(C)C)[C@]36[C@@H](OC(=O)[C@@H]6O)O[C@@]4(C(=O)O5)[C@]21O (stereo partly drawn) | 5.52% (inactive)
Cn1cnc(=N)c2[nH]cnc21 | 11% (inactive)
CC(=O)Oc1cc2c(c(C)c1OC(C)=O)CC=C1[C@@]2(C)CC[C@@]2(C)C3C[C@](C)(C(=O)O)CC[C@]3(C)CC[C@]12C (stereo partly drawn) | -93.4% (active)
Cc1nnc(C(C)C)n1C1CC2CCC(C1)N2CC[C@H](NC(=O)C1CCC(F)(F)CC1)c1ccccc1 (stereo partly drawn) | 10.7% (inactive) and 30.6% (inactive)
FC(F)(F)c1ccc(/C=C/c2nc(COc3ccc(CCCCn4ccnn4)cc3)co2)cc1 | -18% (inactive)
CN1C(C(=O)Nc2ccccn2)C(=O)c2sc(Cl)cc2S1(=O)=O (stereo not drawn) | 6.43% (inactive)
COc1ccc2cc1Oc1ccc(cc1)C[C@H]1c3cc(c(OC)cc3CCN1C)Oc1c(OC)c(OC)cc3c1[C@H](C2)N(C)CC3 | -77.3% (active) and 18.9% (inactive)
O=S(=O)(O)c1ccc(O)cc1 | 0.395% (inactive)
CC12CCC(C(=O)N(CCCCN3CCN(c4ccccn4)CC3)C1=O)C2(C)C (stereo not drawn) | -4.45% (inactive)
COCCCOc1ccnc(CS(=O)c2nc3ccccc3[nH]2)c1C (stereo not drawn) | 106% (inactive) and 41.3% (inactive)
CC(=O)O[C@@H]1CC2C(C)(C)C(=O)C3OC3[C@]2(C)C2CC[C@@]3(C)[C@H](c4ccoc4)OC(=O)C4OC43[C@@]21C (stereo partly drawn) | 26.1% (inactive)
O=C1C(=O)C(C2CCC(c3ccc(Cl)cc3)CC2)C(=O)c2ccccc21 (stereo not drawn) | -68.3% (inactive) and -68.8% (inactive)
C[C@]12C=CC(=O)C=C1CCC1C2C(=O)C[C@@]2(C)C1CC[C@]2(O)C(=O)CO (stereo partly drawn) | -0.495% (inactive)
O=c1[nH]c(=O)n([C@H]2CC(O)[C@@H](CO)O2)cc1/C=C/Br (stereo partly drawn) | 8.12% (inactive)
CC1O[C@@H](Oc2c(-c3ccc(O)c(O)c3)oc3cc(O)cc(O)c3c2=O)[C@H](O)[C@H](O)[C@H]1O (stereo partly drawn) | 5.62% (inactive)
